Assay results taken from PubChem BioAssay (EPA / NIEHS).
Activity calls are given as the source filed them. Rule for the calls: active = hit-call score of the fitted dose curve at least 0.9, where 1 is the maximum; inactive = score below 0.9.

Key:
Settings in all cases: mRNA level, 48 h; actives raise or lower the signal
[1] = read-out: Tumor necrosis factor receptor superfamily member 6 (Homo sapiens) (UniProt P25445); assay: LTEA_HepaRG_FAS: Life Technologies and Expression Analysis (LTEA) Assay for Fas cell surface death receptor (FAS) using HepaRG (AID 2283447)
Summary of the method: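 FAS transcript level was measured by TaqMan qRT-PCR against three housekeeping genes after 48 h chemical exposure. Cells were HepaRG, 0.5% DMSO vehicle, with a top concentration of 100 uM and half-log dilutions over eight points, in duplicate.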

[2] = read-out: Fatty acid synthase (Homo sapiens) (UniProt P49327); assay: LTEA_HepaRG_FASN: Life Technologies and Expression Analysis (LTEA) Assay for Fatty Acid Synthase (FASN) using HepaRG (AID 2283448)
Summary of the method: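 FASN expression changes, up or down relative to 0.5% DMSO, were measured by qRT-PCR in human HepaRG cells after 48 h treatment with chemicals at eight concentrations (half-log steps from 100 uM).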

[3] = read-out: Cyclin D1 (CCND1), CCND1 (gene 595); assay: LTEA_HepaRG_CCND1: Life Technologies and Expression Analysis (LTEA) Assay for Cyclin D1 (CCND1) using HepaRG (AID 2283451)
Summary of the method: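 Expression change is measured by qRT-PCR in HepaRG cells after 48 h treatment across eight concentrations topping at 100 uM, with duplicate wells and DMSO (0.5%) serving as baseline for bidirectional fitting.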

[4] = read-out: catalase (CAT), CAT (gene 847); assay: LTEA_HepaRG_CAT: Life Technologies and Expression Analysis (LTEA) Assay for catalase (CAT) using HepaRG (AID 2283452)
Summary of the method: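 Expression of CAT was quantified by TaqMan qRT-PCR with ACTB/GAPDH/POLR2A normalization after 48 h chemical exposure of HepaRG. Eight-point half-log series, top 100 uM, in 0.5% DMSO; gain or loss fitted against vehicle.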

[5] = read-out: flavin-containing dimethylaniline monooxygenases 3 (FMO3), FMO3 (gene 2328); assay: LTEA_HepaRG_FMO3: Life Technologies and Expression Analysis (LTEA) Assay for flavin-containing dimethylaniline monooxygenases 3 (FMO3) using HepaRG (AID 2283453)
Summary of the method: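 Differentiated HepaRG cells in serum-free induction medium, exposed 48 h in duplicate to 8 half-log concentrations up to 100 uM in 0.5% DMSO. FMO3 mRNA by qRT-PCR, normalized to ACTB, GAPDH, POLR2A; bidirectional fit vs DMSO.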

[6] = read-out: Cytochrome P450 (CYP1A1), CYP1A1 (gene 1543); assay: LTEA_HepaRG_CYP1A1: Life Technologies and Expression Analysis (LTEA) Assay for Cytochrome P450 (CYP1A1) using HepaRG (AID 2283454)
Summary of the method: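 Using HepaRG cultures with 0.5% DMSO as vehicle, eight-concentration exposures (max 100 uM) lasted 48 h. Transcript levels were measured by TaqMan qRT-PCR and normalized to ACTB, GAPDH and POLR2A.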

[7] = read-out: CFLAR gene, CFLAR (gene 8837); assay: LTEA_HepaRG_CFLAR: Life Technologies and Expression Analysis (LTEA) Assay for CFLAR gene using HepaRG (AID 2283455)
Summary of the method: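 HepaRG, 48 h exposure, 8-pt conc-response (100 uM top, half-log), 0.5% DMSO vehicle, duplicates. CFLAR expression by qRT-PCR; ACTB/GAPDH/POLR2A normalization; gain or loss fit vs DMSO baseline.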

[8] = read-out: Forkhead box O1 (FOXO1), FOXO1 (gene 2308); assay: LTEA_HepaRG_FOXO1: Life Technologies and Expression Analysis (LTEA) Assay for Forkhead box O1 (FOXO1) using HepaRG (AID 2283456)
Summary of the method: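 Readout is FOXO1 transcript level by multiplexed qRT-PCR against three housekeeping genes, curve-fitted in both directions relative to 0.5% DMSO vehicle. Human HepaRG cultures received chemicals for 48 h, up to 100 uM in half-log steps.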

[9] = read-out: growth arrest and DNA damage 45 (GADD45A), GADD45A (gene 1647); assay: LTEA_HepaRG_GADD45A: Life Technologies and Expression Analysis (LTEA) Assay for growth arrest and DNA damage 45 (GADD45A) using HepaRG (AID 2283458)
Summary of the method: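 Cells plated and cultured 48 h, switched to serum-free induction medium, then dosed for 48 h (100 uM top, half-log dilutions, 0.5% DMSO). RNA was isolated and transcript measured by Fluidigm qRT-PCR.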

[10] = read-out: Forkhead box O3 (FOXO3), FOXO3 (gene 2309); assay: LTEA_HepaRG_FOXO3: Life Technologies and Expression Analysis (LTEA) Assay for Forkhead box O3 (FOXO3) using HepaRG (AID 2283459)
Summary of the method: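 HepaRG, 48 h post-dose; 8 conc., half-log from 100 uM, 0.5% DMSO, duplicates; serum-free induction medium. Readout: FOXO3 mRNA, TaqMan qRT-PCR, housekeeping-normalized. Bidirectional curve fit vs DMSO baseline.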

[11] = read-out: ABC Transporter (ABCB1), ABCB1 (gene 5243); assay: LTEA_HepaRG_ABCB1: Life Technologies and Expression Analysis (LTEA) Assay for ABC Transporter (ABCB1) using HepaRG (AID 2283460)
Summary of the method: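 Expression of ABCB1 was quantified by qRT-PCR against three housekeeping genes after human HepaRG cultures received test chemicals for 48 hours. Concentrations spanned eight half-log steps topping at 100 uM in 0.5% DMSO; gain or loss of signal was fitted relative to vehicle.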

[12] = read-out: growth arrest and DNA damage 45 (GADD45B), GADD45B (gene 4616); assay: LTEA_HepaRG_GADD45B: Life Technologies and Expression Analysis (LTEA) Assay for growth arrest and DNA damage 45 (GADD45B) using HepaRG (AID 2283461)
Summary of the method: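 Human HepaRG monolayers receive chemicals for 48 h at eight half-log concentrations, highest 100 uM, in 0.5% DMSO. Expression is measured by TaqMan qRT-PCR and normalized to ACTB, GAPDH and POLR2A.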

[13] = read-out: ABC Transporter (ABCC3), ABCC3 (gene 8714); assay: LTEA_HepaRG_ABCC3: Life Technologies and Expression Analysis (LTEA) Assay for ABC Transporter (ABCC3) using HepaRG (AID 2283462)
Summary of the method: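 Transcriptional change of ABCC3 in HepaRG after 48 h treatment, determined by qRT-PCR normalized to endogenous controls. Concentrations spanned eight half-log steps to 100 uM in 0.5% DMSO.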

[14] = read-out: ABC Transporter (ABCB11), ABCB11 (gene 8647); assay: LTEA_HepaRG_ABCB11: Life Technologies and Expression Analysis (LTEA) Assay for ABC Transporter (ABCB11) using HepaRG (AID 2283463)
Summary of the method: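 ABCB11 transcript levels are read by Fluidigm TaqMan qRT-PCR after 48 h chemical treatment of human HepaRG cells. Concentrations span 100 uM downward in half-log steps with 0.5% DMSO; gain or loss is fitted against DMSO controls.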

[15] = read-out: ABC Transporter (ABCC2), ABCC2 (gene 1244); assay: LTEA_HepaRG_ABCC2: Life Technologies and Expression Analysis (LTEA) Assay for ABC Transporter (ABCC2) using HepaRG (AID 2283464)
Summary of the method: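 After plating and 48 h culture, HepaRG medium is replaced with serum-free induction medium and chemicals are added (8 concentrations, max 100 uM, 0.5% DMSO) for 48 h. Total RNA then undergoes qRT-PCR for ABCC2 with housekeeping normalization.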

[16] = read-out: Broad substrate specificity ATP-binding cassette transporter ABCG2 (Homo sapiens) (UniProt Q9UNQ0); assay: LTEA_HepaRG_ABCG2: Life Technologies and Expression Analysis (LTEA) Assay for ABC Transporter (ABCG2) using HepaRG (AID 2283465)
Summary of the method: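 Read-out is ABCG2 mRNA induction or loss quantified by qRT-PCR after 48 h chemical treatment of human HepaRG cells, normalized to three housekeeping genes. Concentrations reached 100 uM top in half-log steps; fitting was bidirectional against 0.5% DMSO.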

[17] = read-out: Cyclin D2 (CCND2), CCND2 (gene 894); assay: LTEA_HepaRG_CCND2: Life Technologies and Expression Analysis (LTEA) Assay for Cyclin D2 (CCND2) using HepaRG (AID 2283449)
Summary of the method: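 Read-out is CCND2 mRNA level measured by qRT-PCR in human HepaRG liver cells and normalised to three housekeeping genes. Chemicals were applied for 48 h at up to 100 uM, with gain or loss fitted relative to 0.5% DMSO.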

[18] = read-out: Cyclin Dependent Kinase Inhibitor 1A (CDKN1A), CDKN1A (gene 1026); assay: LTEA_HepaRG_CDKN1A: Life Technologies and Expression Analysis (LTEA) Assay for Cyclin Dependent Kinase Inhibitor 1A (CDKN1A) using HepaRG (AID 2283450)
Summary of the method: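 Gain or loss of CDKN1A transcript is scored by bidirectional fitting against 0.5% DMSO vehicle. Human HepaRG cultures receive chemicals for 48 h across an 8-point series peaking at 100 uM; expression comes from qRT-PCR.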

Chain of Fatty acid synthase (Homo sapiens) (P49327 whole entry, looked up): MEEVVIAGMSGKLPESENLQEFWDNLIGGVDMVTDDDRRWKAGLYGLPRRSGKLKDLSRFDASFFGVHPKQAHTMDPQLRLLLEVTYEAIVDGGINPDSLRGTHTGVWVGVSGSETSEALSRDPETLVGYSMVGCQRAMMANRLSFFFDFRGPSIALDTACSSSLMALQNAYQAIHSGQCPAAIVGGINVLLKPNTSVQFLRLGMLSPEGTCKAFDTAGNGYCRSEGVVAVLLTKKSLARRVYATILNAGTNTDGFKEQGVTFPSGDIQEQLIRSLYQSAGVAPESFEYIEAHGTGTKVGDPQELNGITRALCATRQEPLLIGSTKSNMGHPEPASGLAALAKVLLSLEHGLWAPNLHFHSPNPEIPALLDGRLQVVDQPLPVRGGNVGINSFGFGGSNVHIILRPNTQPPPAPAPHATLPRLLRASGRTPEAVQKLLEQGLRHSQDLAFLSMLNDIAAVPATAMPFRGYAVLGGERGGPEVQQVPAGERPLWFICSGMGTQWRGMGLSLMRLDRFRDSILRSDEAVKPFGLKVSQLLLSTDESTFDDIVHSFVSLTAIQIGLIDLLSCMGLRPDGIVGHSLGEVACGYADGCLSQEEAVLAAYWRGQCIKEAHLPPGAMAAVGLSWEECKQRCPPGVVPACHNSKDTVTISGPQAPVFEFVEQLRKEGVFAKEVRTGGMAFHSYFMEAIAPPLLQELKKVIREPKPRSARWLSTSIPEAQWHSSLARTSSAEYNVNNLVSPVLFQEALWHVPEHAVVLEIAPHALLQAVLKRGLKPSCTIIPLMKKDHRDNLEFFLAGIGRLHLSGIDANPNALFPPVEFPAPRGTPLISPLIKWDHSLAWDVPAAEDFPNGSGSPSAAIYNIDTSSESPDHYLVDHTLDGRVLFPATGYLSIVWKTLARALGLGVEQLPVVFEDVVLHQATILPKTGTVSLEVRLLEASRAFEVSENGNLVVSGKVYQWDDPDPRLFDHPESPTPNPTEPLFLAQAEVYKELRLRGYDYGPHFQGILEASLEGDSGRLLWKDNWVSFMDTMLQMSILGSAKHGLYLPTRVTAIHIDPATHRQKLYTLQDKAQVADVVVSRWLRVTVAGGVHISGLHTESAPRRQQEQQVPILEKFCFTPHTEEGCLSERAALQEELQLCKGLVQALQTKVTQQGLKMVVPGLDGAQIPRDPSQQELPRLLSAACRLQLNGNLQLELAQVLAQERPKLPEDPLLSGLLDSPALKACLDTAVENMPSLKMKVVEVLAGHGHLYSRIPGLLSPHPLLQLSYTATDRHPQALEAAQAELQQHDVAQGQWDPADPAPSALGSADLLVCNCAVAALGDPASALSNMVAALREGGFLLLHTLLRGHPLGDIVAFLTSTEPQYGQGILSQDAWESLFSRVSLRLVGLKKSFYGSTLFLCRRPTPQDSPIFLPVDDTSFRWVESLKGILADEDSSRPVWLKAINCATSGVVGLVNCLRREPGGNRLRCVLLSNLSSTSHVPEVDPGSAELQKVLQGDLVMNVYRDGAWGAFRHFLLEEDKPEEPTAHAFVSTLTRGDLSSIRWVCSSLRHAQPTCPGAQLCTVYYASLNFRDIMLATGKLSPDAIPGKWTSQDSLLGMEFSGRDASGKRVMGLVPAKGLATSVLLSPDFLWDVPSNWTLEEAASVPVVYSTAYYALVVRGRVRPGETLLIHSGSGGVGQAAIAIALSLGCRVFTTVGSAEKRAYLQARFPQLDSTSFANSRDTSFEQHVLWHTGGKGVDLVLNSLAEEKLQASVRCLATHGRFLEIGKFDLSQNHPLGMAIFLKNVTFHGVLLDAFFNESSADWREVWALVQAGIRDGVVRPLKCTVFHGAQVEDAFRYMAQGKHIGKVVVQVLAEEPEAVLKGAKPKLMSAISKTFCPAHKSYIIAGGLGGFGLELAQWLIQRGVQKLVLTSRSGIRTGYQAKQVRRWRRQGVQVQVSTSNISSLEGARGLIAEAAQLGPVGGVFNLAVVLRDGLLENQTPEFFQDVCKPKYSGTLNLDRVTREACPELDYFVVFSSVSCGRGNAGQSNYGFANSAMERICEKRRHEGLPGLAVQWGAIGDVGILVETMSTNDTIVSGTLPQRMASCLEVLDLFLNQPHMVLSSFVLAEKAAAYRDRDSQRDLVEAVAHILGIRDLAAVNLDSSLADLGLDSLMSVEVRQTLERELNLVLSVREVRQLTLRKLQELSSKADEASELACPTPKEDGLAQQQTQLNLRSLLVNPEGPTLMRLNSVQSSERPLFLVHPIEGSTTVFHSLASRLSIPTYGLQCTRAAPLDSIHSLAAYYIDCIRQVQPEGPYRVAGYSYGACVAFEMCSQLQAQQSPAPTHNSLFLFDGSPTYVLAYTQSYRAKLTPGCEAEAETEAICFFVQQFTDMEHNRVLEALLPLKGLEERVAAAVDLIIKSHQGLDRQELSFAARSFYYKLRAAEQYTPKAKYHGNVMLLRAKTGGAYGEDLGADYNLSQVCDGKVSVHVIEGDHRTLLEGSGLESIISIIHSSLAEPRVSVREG
Chain of Broad substrate specificity ATP-binding cassette transporter ABCG2 (Homo sapiens) (Q9UNQ0 whole entry, looked up): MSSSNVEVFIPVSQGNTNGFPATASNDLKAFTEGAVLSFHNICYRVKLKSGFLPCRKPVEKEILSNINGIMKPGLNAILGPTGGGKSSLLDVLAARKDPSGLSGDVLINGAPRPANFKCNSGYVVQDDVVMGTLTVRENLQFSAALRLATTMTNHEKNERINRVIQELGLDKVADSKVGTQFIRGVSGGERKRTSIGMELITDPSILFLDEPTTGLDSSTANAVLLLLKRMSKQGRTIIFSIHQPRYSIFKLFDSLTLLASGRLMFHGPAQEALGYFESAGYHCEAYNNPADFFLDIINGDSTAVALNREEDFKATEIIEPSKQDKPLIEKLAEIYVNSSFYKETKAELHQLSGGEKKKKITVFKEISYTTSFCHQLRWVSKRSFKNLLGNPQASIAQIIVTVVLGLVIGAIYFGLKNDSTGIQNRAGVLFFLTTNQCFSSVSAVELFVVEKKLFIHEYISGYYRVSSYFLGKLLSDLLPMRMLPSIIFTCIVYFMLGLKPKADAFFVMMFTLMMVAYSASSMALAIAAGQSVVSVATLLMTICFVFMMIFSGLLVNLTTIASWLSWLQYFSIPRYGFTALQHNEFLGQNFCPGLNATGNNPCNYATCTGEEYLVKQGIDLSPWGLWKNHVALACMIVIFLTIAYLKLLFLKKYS

COC(=O)Nc1nc2ccccc2[nH]1
outcome [1]: inactive
outcome [2]: inactive
outcome [3]: inactive
outcome [4]: inactive
outcome [5]: inactive
AC50 [6]: 24.7 µM (active)
outcome [7]: inactive
outcome [8]: inactive
outcome [9]: inactive
outcome [10]: inactive
outcome [11]: inactive
outcome [12]: inactive
outcome [13]: inactive
outcome [14]: inactive
outcome [15]: inactive
outcome [16]: inactive

c1ccc2c(c1)oc1ccccc12
outcome [1]: inactive
outcome [2]: inactive
outcome [3]: inactive
outcome [4]: inactive
outcome [5]: inactive
AC50 [6]: 50 µM (active)
outcome [7]: inactive
outcome [8]: inactive
outcome [9]: inactive
outcome [10]: inactive
outcome [11]: inactive
outcome [12]: inactive
outcome [13]: inactive
outcome [14]: inactive
outcome [15]: inactive
outcome [16]: inactive

N#CC(Br)Br
outcome [1]: inactive
outcome [2]: inactive
outcome [17]: inactive
outcome [3]: inactive
outcome [4]: inactive
outcome [5]: inactive
outcome [6]: inactive
outcome [7]: inactive
outcome [8]: inactive
outcome [9]: inactive
outcome [10]: inactive
outcome [11]: inactive
outcome [12]: inactive
outcome [13]: inactive
outcome [14]: inactive
outcome [15]: inactive
outcome [16]: inactive

CCCCC(CC)COC(=O)c1ccc(C(=O)OCC(CC)CCCC)c(C(=O)OCC(CC)CCCC)c1 (stereo unspecified)
outcome [1]: inactive
outcome [2]: inactive
outcome [18]: inactive
outcome [3]: inactive
outcome [4]: inactive
outcome [5]: inactive
AC50 [6]: 50 µM (active)
outcome [7]: inactive
outcome [8]: inactive
outcome [9]: inactive
outcome [10]: inactive
outcome [11]: inactive
outcome [12]: inactive
outcome [13]: inactive
outcome [14]: inactive
outcome [15]: inactive
outcome [16]: inactive

CCCSC(=O)N(CCC)CCC
outcome [1]: inactive
outcome [2]: inactive
outcome [17]: inactive
outcome [3]: inactive
outcome [4]: inactive
outcome [5]: inactive
AC50 [6]: 50 µM (active)
outcome [7]: inactive
outcome [8]: inactive
outcome [9]: inactive
outcome [10]: inactive
outcome [11]: inactive
outcome [12]: inactive
outcome [13]: inactive
outcome [14]: inactive
outcome [15]: inactive
outcome [16]: inactive

O=Cc1ccco1
outcome [1]: inactive
outcome [2]: inactive
outcome [3]: inactive
outcome [4]: inactive
outcome [5]: inactive
AC50 [6]: 50 µM (active)
outcome [7]: inactive
outcome [8]: inactive
outcome [9]: inactive
outcome [10]: inactive
outcome [11]: inactive
outcome [12]: inactive
outcome [13]: inactive
outcome [14]: inactive
outcome [15]: inactive
outcome [16]: inactive

Clc1ccc(Cl)c(Cl)c1
outcome [1]: inactive
outcome [2]: inactive
outcome [18]: inactive
outcome [3]: inactive
outcome [4]: inactive
outcome [5]: inactive
outcome [6]: inactive
AC50 [7]: 50 µM (active)
outcome [8]: inactive
AC50 [9]: 9.92 µM (active)
outcome [10]: inactive
outcome [11]: inactive
outcome [12]: inactive
outcome [13]: inactive
AC50 [14]: 50 µM (active)
outcome [15]: inactive
outcome [16]: inactive
